Data as given in PubChem BioAssay (EPA / NIEHS).
Records with an inconclusive call do not appear. Activity calls are given as the source filed them. Rule for the calls: active = hit-call score of the fitted dose curve at least 0.9, where 1 is the maximum; inconclusive = response in the unintended direction; inactive = score below 0.9.

Assay: Tanguay_ZF_120hpf_TRUN_legacy: (Legacy) Oregon State University Tanguay Lab 120 Hour Post-fertilization zebrafish Assay for Truncated Body (AID 2283655)
Description: Tanguay_ZF_120hpf_legacy is a whole embryo, multiplexed endpoint assay using zebrafish larvae exposed for 120 hours post fertilization on a 96-well plate.Tanguay_ZF_120hpf_TRUN_legacy is one of one assay component(s) measured or calculated from the Tanguay_ZF_120hpf_legacy assay. It is designed to make measurements of zebrafish development as detected with brightfield microscopy of developing zebrafish embryos.Data from the assay component Tanguay_ZF_120hpf_TRUN_legacy was analyzed into 1 assay endpoints. This assay endpoint, Tanguay_ZF_120hpf_TRUN_legacy, was analyzed in the positive analysis fitting direction relative to DMSO as the negative control and baseline of activity. Using a type of morphology reporter, gain-of-signal activity can be used to understand changes in developmentals as they relate to the whole embryo. To generalize the intended target to other relatable targets, this assay endpoint is annotated to the zebrafish development intended target family, where the subfamily is embryonic morphogenesis.
Zebrafish husbandry: Tropical 5D wild-type adult zebrafish were housed in at an approximate density of 1000 per 100 gallon tank at the Sinnhuber Aquatic Research Laboratory, Oregon State University, Corvallis, OR. Each tank was kept at standard laboratory conditions of 28C on a 14-h light/10-h dark photoperiod in fish water consisting of reverse osmosis water supplemented with a commercially available salt (Instant Ocean). Spawning funnels were placed into the tanks the night prior, and embryos were collected and staged. To increase bioavailability, the chorion was enzymatically removed using pronase (63.6mg/ml, >/= 3.5U/mg, Sigma-Aldrich: P5147) at 4 hours post fertilization (hpf) using a custom automated dechorionator.Chemical exposures: Six hpf dechorionated embryos were placed 1 embryo per well in a 96-well plate prefilled with 90 ul of EM using automated embryo placement systems (AEPS). Ten microliters of each row of dilution plate 2 was added to 2 exposure plates. The final DMSO concentration used was 0.64% (vol/vol). Thirty-two embryos were also exposed to 5uM trimethyltin chloride (positive control). Plates were sealed to prevent evaporation and foil covered to reduce light exposure and kept in a 28C incubator. Embryos were statically exposed until 120 hpf. At 24 hpf, embryos were assessed for photomotor response using a custom photomotor response analysis tool (PRAT) and for developmental toxicity endpoints (MO24: mortality at 24 hpf, DP: developmental progression, SM: spontaneous movement, and NC: notochord distortion). At 120 hpf, locomotor activity was measured using Viewpoint Zebralab and assessed for 18 endpoints. Zebrafish acquisition and analysis program (ZAAP), a custom program designed to inventory, acquire, and manage zebrafish data, was used to collect developmental endpoints as either present or absent (i.e., binary responses were recorded). If mortality occurred for an embryo (at either 24 or 120 hpf), the non-mortality endpoints were not measured.

SMILES | outcome | AC50
O=C(O)COc1nc(Cl)c(Cl)cc1Cl | inactive | 
CN(C)C(=S)SSC(=S)N(C)C | inactive | 
Cc1c(F)c(F)c(COC(=O)C2C(/C=C(\Cl)C(F)(F)F)C2(C)C)c(F)c1F (stereo not given) |  | 2360 nM (active)
Oc1ccccc1-c1ccccc1 | inactive | 
CCCCNC(=O)n1c(NC(=O)OC)nc2ccccc21 | inactive | 
COc1nc(NC(C)C)nc(NC(C)C)n1 | inactive | 
N#Cc1cc(Br)c(O)c(Br)c1 | inactive | 
CC(C)(C)c1ccc(CSc2cnn(C(C)(C)C)c(=O)c2Cl)cc1 | inactive | 
CCCCNC(=O)OCC#CI | inactive | 
CCCCOC(=O)c1ccccc1C(=O)OCCCC | inactive | 
CO/C=C(/C(=O)OC)c1ccccc1Oc1cc(Oc2ccccc2C#N)ncn1 | inactive | 
CCOC(=O)C(Cl)Cc1cc(-n2nc(C)n(C(F)F)c2=O)c(F)cc1Cl (stereo not given) | inactive | 
CCc1nn(C)c(C(=O)NCc2ccc(C(C)(C)C)cc2)c1Cl | inactive | 
COc1ccc(C(c2ccc(OC)cc2)C(Cl)(Cl)Cl)cc1 | inactive | 
Cc1cc(Cl)ccc1OCC(=O)O | inactive | 
CCNc1nc(Cl)nc(NC(C)C)n1 | inactive | 
COC(=O)C=C(C)OP(=O)(OC)OC | inactive | 
COP(N)(=O)SC (stereo not given) | inactive | 
COC(=O)C(C)Oc1ccc(Oc2ccc(Cl)cc2Cl)cc1 (stereo not given) | inactive | 
COc1cnc(OC)n2nc(NS(=O)(=O)c3c(OCC(F)F)cccc3C(F)(F)F)nc12 | inactive | 

SMILES | outcome | AC50
CCCN(CCC)c1c([N+](=O)[O-])cc(S(N)(=O)=O)cc1[N+](=O)[O-] | inactive | 
Fc1ccc(Oc2ccnc3cc(Cl)cc(Cl)c23)cc1 | inactive | 
C=CC1(C)OC(=O)N(c2cc(Cl)cc(Cl)c2)C1=O (stereo not given) | inactive | 
CNC(=O)ON=CC(C)(C)SC |  | 1070 nM (active)
CON(C)C(=O)Nc1ccc(Cl)c(Cl)c1 | inactive | 
CC1=C(C(=O)Nc2ccccc2)SCCO1 | inactive | 
CCCCC(CC)COC(=O)c1ccccc1C(=O)OCC(CC)CCCC (stereo not given) | inactive | 
CCOC(=O)CC(SP(=S)(OC)OC)C(=O)OCC (stereo not given) |  | 34200 nM (active)
N#Cc1nn(-c2c(Cl)cc(C(F)(F)F)cc2Cl)c(N)c1S(=O)C(F)(F)F (stereo not given) | inactive | 
CC(C)Oc1cc(-n2nc(C(C)(C)C)oc2=O)c(Cl)cc1Cl | inactive | 
COC(=O)N(OC)c1ccccc1COc1ccn(-c2ccc(Cl)cc2)n1 | inactive | 
CNC(=S)S | inactive | 
CC(C)C1(C)N=C(c2nc3ccccc3cc2C(=O)O)NC1=O (stereo not given) | inactive | 
CCOc1cc(Oc2ccc(C(F)(F)F)cc2Cl)ccc1[N+](=O)[O-] | inactive | 
CCON=C(CC)C1=C(O)CC(c2c(C)cc(C)cc2C)CC1=O (stereo not given) | inactive | 
Cc1ccc(-c2c(Cl)nc(C#N)n2S(=O)(=O)N(C)C)cc1 | inactive | 
CCCC1COC(Cn2cncn2)(c2ccc(Cl)cc2Cl)O1 (stereo not given) | inactive | 
CCOP(=S)(OCC)SCn1c(=O)oc2cc(Cl)ccc21 | inactive | 
COP(=S)(OC)Oc1nc(Cl)c(Cl)cc1Cl | inactive | 
CS/C(C)=N/OC(=O)N(C)SN(C)C(=O)O/N=C(\C)SC | inactive | 
